# Hits are enriched below; roughly 7.5% of the tested compounds scored in any of these assays.
# NPC1 prom act = activates the NPC1 promoter; Huh7 NPC1 promoter luciferase reporter, 24 h; Potency, µM (titrated, usually from 9.22 µM), actives largely listed as activators; actives 2.4% (n = 320,000); note: nearly all actives have a fitted effect of over 60% in size
#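 Huh7 cells stably carrying NPC1 promoter–luciferase, plated in Opti-MEM with 10% FBS for 2 h, were exposed to compound in DMSO for 24 h at 37 °C; luciferase reagent was added for 10 min and luminescence read.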
# Rab9 promoter act = activators of Rab9 promoter; actives 2.8% (n = 320,000); Huh7 Rab9 promoter-luciferase reporter, luminescence, 24 h; Potency, µM (top dose mostly 9.22 µM), most hits filed as activators; note: nearly all actives have a fitted effect of over 60% in size
#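 Luciferase signal after 10 min detection reagent at ambient indicates Rab9 promoter upregulation; stably transfected Huh7 cells were treated 24 h with compound in DMSO at 37 °C, 5% CO2.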
# ELG1 genotoxic = inducers of genotoxicity in HEK293T ELG1-luciferase cells; Potency, µM (titrated, usually from 46 µM), hits mostly activators; AID 504466; actives 1.3% (n = 330,000); HEK293T ELG1-luciferase reporter, luminescence, 16 h; note: nearly all actives have a fitted effect of over 60% in size
#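 Quantitative HTS format in 1536-well plates. HEK293T ELG1-luciferase reporter cells receive test compound and are incubated 16 hr at 37 °C, 5% CO2; ONE-Glo added, 30 min room temperature, then luminescence read.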
# Luc counter = Kinase-Glo luciferase inhibition (counter-screen); Kinase-Glo luciferase, ATP luminescence, 8 min; Potency, µM (highest dose often 38.3 µM), usual class: inhibitors; actives 0.28% (n = 200,000); AID 1379; note: nearly all actives have a fitted effect of over 60% in size
#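 Luminescence was the read-out, taken after 8-minute incubation at ambient temperature. Luciferase turned over luciferin with 10 uM ATP in imidazole pH 7.2 buffer containing KCl, MgCl2, Tween 20 and BSA.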
# FLuc counter = counter-screen for miR-21 project: firefly luciferase inhibitors or activators; P08659; purified FLuc, Km substrates, luminescence inhibition; Potency, µM (top dose mostly 57.5 µM), usual class: inhibitors; actives 6.9% (n = 360,000); AID 588342; note: nearly all actives have a fitted effect of over 55% in size
# Target sequence (P08659 whole entry, looked up): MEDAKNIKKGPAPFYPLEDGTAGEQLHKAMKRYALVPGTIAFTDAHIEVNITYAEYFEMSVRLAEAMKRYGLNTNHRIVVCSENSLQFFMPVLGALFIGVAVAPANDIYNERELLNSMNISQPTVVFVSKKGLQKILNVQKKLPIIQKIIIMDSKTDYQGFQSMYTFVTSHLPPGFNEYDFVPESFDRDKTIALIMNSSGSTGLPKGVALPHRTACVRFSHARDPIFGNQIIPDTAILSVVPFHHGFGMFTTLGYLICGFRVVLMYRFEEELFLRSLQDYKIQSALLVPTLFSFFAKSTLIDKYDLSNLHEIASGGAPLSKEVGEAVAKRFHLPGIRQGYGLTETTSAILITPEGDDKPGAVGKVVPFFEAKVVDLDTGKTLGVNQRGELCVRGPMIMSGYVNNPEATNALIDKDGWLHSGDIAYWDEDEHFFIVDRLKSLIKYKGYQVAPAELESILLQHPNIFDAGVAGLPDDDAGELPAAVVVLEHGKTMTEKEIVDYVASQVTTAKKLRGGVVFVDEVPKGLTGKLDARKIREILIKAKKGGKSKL
#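 Purified P. pyralis luciferase (10nM final) with 10uM D-luciferin and 10uM ATP (Km levels) in 50mM Tris acetate pH 7.5, 10mM Mg acetate, 0.01% Tween-20, 0.05% BSA; qHTS 6-point titration, ~60 µM downward; luminescence read.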
# SMN2 splice enh = SMN2 splice variant enhancement; AID 1458; Potency, µM (top dose mostly 46.1 µM), most hits filed as activators; HEK293 SMN2-luciferase splicing reporter, luminescence, 30-36 h; actives 2.8% (n = 210,000); note: nearly all actives have a fitted effect of over 55% in size
#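 HEK293 cells carry an SMN2 […]–luciferase reporter in which exon 7 inclusion puts luciferase in frame. Cells were plated 10-12 h before compound addition, then incubated 30-36 h at 37C. ONE-Glo luminescence was read; sodium butyrate at 4.5 mM final served as control.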
# Hits are given with their value; . = inactive; ? = inconclusive; / = no result given; [ ] = dose if it differs, or a comment. Calls come from the whole dose curve; as a rule, active = well fitted curve in the direction sought with a large enough effect; inconclusive = small, poorly fitted or top-dose-only effect, or another doubt; inactive = no such curve, though single readings can be large; an effect the other way counts as inactive or inconclusive.
SMILES,NPC1 prom act,Rab9 promoter act,ELG1 genotoxic,Luc counter,FLuc counter,SMN2 splice enh
COc1ccc(-c2ccc(SCC(=O)c3cccs3)nn2)cc1OC,.,.,.,.,19µM,?
CCN(CC)S(=O)(=O)c1ccc(C)c(NC(=O)/C=C/c2cccs2)c1,.,.,.,.,?,.
COc1cc(/C=C/c2ccc3cccc(OC)c3n2)c(OC(C)=O)c([N+](=O)[O-])c1,.,.,.,.,.,.
Cn1c(SCC(=O)N2CCOCC2)ncc(C(=O)Nc2ccccc2)c1=O,/,/,/,/,.,/
Cc1nn(-c2cccc([N+](=O)[O-])c2)c(N)c1-c1ccccc1,?,2.5µM,.,.,15µM,13µM
O=C(NCCSCc1c(F)cccc1Cl)Nc1ccccc1,.,.,.,/,17µM,/
O=C(CSc1ccc(-c2ccccc2)nn1)c1ccccc1,?,?,?,.,17µM,?
Cc1ccc(NC(=O)c2cnc(SCC(=O)N3CCOCC3)n(C)c2=O)cc1C,/,/,/,/,15µM,/
COc1ccc(CNC(=O)C2CCN(S(=O)(=O)c3ccc4c(ccn4C)c3)CC2)cc1,/,/,/,/,.,.
CC(=O)c1c(Nc2ccc3c(c2)OCCO3)oc(C)cc1=O,.,.,?,.,26.9µM,.
COc1ccc(/C=C/C(=O)Oc2cc(O)cc(O)c2)cc1,.,.[1.84 µM],.,/,15µM,/
O=C(/C=C/c1cccs1)Nc1ccc(Br)cn1,?,?,9.2µM,.,3µM,14µM
Brc1ccc(-c2cn3nc4c(nc3n2)CCCC4)cc1,0.1µM,0.28µM,?,?,0.27µM,4µM
CCn1ccnc1CN(C)C(=O)c1cc(COc2ccccc2SC)on1,?,2.8µM,?,/,12µM,/
O=[N+]([O-])c1ccc(-c2nc3ccc([N+](=O)[O-])cc3[nH]2)cc1,1.58µM,?,.,.,2.69µM,/
NC(=O)c1ccc(NC(=O)COC(=O)CNC(=O)c2sc3ccccc3c2Cl)cc1,.,.,.,/,6.75µM,/
Cc1ccn2cc(-c3cccc([N+](=O)[O-])c3)nc2c1,0.56µM,?,0.46µM,?,0.67µM,1.8µM
COc1cccc(-c2noc(-c3ccc(Cl)nc3)n2)c1,3.5µM,?,?,.,?,?
CCc1ccc(OCc2ccccc2C(=O)Nc2ccc3nc(C)cc(N)c3c2)cc1,/,/,/,.,/,/
CC(/C=N/NC(=O)c1ccc(Br)cc1)=C\c1ccccc1,.,.[1.84 µM],?,.,?,.
Cc1ccc(/C=C2/CCc3c([nH]c4ccccc34)C2=O)cc1,0.501µM,0.447µM,?,.,0.757µM,6.31µM
Cc1ccc(Cn2c(=O)c3ccccc3n3c(-c4ccccc4)nnc23)cc1,/,/,/,/,.,/
COc1ccccc1NC(=O)CSc1nc2nc(C)cc(C)c2c(=O)[nH]1,.,.,.,.,.,3.5µM
Cc1cc(NC(=O)COc2ccccc2)cc(-c2nc3ccccc3o2)c1O,/,/,/,/,.,.
CCN(C(=O)Cc1cccs1)c1nnc(-c2cc(OC)c(OC)c(OC)c2)s1,.,.,?,.,.,25µM
SMILES,NPC1 prom act,Rab9 promoter act,ELG1 genotoxic,Luc counter,FLuc counter,SMN2 splice enh
O=C(Nc1ccc(C(=O)N2CCCCC2)cc1)c1cccs1,.,.,?,/,?,/
Cc1cccc(NC(=O)c2sc3nc4n(c(=O)c3c2C)N=C(c2ccc(F)cc2)CS4)c1C,/,/,/,/,.,/
Cc1nc(Nc2nc3ccccc3o2)nc2c1CCC2,?,?,?,?,1.7µM,2µM
C[C@@]12C[C@H](O)C3[C@H](CCC4=CC(=O)CC[C@]43C)[C@H]1CC[C@@H]2c1csc(N)n1 (stereo partly drawn),/,/,/,.[7.66 µM],/,.[9.22 µM]
O=C(/C=C/c1ccccc1[N+](=O)[O-])N1CCCCC1,.,.,.,.,.,.
Cc1cc2nc(-c3ccc(SCc4ccccc4C#N)nc3)[nH]c2cc1C,.,?,?,.,9.5µM,11µM
Cc1ccc(-c2cc(NC(=O)c3ccccc3Cl)on2)cc1,/,/,/,/,?,13µM
Cc1cccc(C(=O)Nc2cc3nn(-c4ccc(C(C)C)cc4)nc3cc2C)c1,/,/,/,/,2.1µM,.
CCc1ccc2oc(C(=O)Nc3nonc3CC)c(C)c2c1,?,3.5µM,?,/,?,.
CCCCn1c(NCc2ccc(N(C)C)cc2)nc2ccccc21,.,.,.,/,?,.
CCc1nnc2c3ccccc3nc(Nc3ccc(F)cc3C)n12,/,/,/,/,.,.
CCC(=O)Nc1ccccc1-c1nc2ccccc2n(CC(=O)c2ccc(Br)cc2)c1=O,/,/,/,/,.,/
N#Cc1c(NCCN)nc(NCc2ccccc2)c2c1CCN(Cc1ccccc1)C2,.,.,.,/,.,/
Cc1ccc(-c2cc(NC(=O)COc3ccc(Cl)c(C)c3)on2)cc1,/,/,/,/,.,.
O=C(Oc1ccc(Cl)cc1)c1ccc2nccnc2c1,.,.,.,.,3.8µM,.
CCCN1CCN(CC2=C(C(=O)OCC)C(c3cccc(OC)c3OC)NC(=O)N2)CC1 (stereo not drawn),/,/,/,/,.,.
CCOc1ccc(N/C=C/C(=O)c2ccc(C)cc2)c([N+](=O)[O-])c1,1.4µM,?,?,.,1.3µM,?
Cc1ccc(NC(=O)c2c(Cl)nc3ccccn23)cc1,.,?,?,.,11µM,13µM
CNS(=O)(=O)c1cn(CC(=O)N2CCN(c3ccc(C)cc3C)CC2)cc1S(=O)(=O)NC,/,/,/,/,.,/
CCOC(=O)c1cnc(Nc2ccc(OCC)cc2)nc1C,?,.,?,.,?,.
COc1ccc(/C=N/NC(=O)C2COc3ccccc3O2)cc1OC (stereo not drawn),.,.,.,.,19µM,.
CCOC(=O)C1CCN(Cc2ccc(OCc3ccccc3)cc2)CC1,.,.,.,/,.,/
CCOC(=O)CNC(=O)c1cc(-c2ccc3c(c2)OCCO3)oc1C,.,.,?,.,9.5µM,.
Cc1ccc(SCC(=O)Nc2ccccc2C(=O)O)cc1,?,?,.,.,8.49µM,?
COc1ccc(-c2nn(-c3ccccc3)cc2/C=C/C(=O)NCCCn2ccnc2)cc1OC,.,.,.,.,27µM,/
O=C(Nc1ccc2nc(SCC(=O)N3CCCC3)sc2c1)c1cccc(F)c1,/,/,/,/,.,/
NC(=O)/C=C\c1cn(-c2ccccc2)nc1-c1ccc2c(c1)OCCO2,.,.,.,.,.,.
O=C(NCCCCNC(=O)c1cccs1)c1cccs1,.,.,.,.,.,.
CCS(=O)(=O)N1CCc2cc(C(=O)NCc3ccccc3OC)ccc21,/,/,/,/,.,/

# Screening data: PubChem BioAssay, National Center for Advancing Translational Sciences (NCATS)
